This note sets out measurements from PubChem BioAssay (NCATS).

This experiment is described as follows: qHTS drug screen for cell cycle checkpoint inhibitors in PARPi-resistant BRCA-mutant ovarian cancer cell lines. (AID 1963452). Particulars: PEO1/OlaR viability, CellTiter-Glo luminescence, 96 h; for Z-AUC: stronger effect = lower value. In outline: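 PEO1, PEO4 and PEO1/OlaR ovarian cancer cells, 600 per well, exposed 96 h at 37C to a dilution series. Viability read by CellTiter-Glo luminescence, normalized to DMSO and empty wells; activity summarized as Z-AUC.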
Background: Quantitative high-throughput screening tests each substance at several concentrations.

[1] abbreviates: measured here: PEO1 parental Z-AUC.

Several values for one entry are separate records, joined by “and”; a condition that tells them apart may be missing. Equal values may be shown once. Activity calls are given as the source filed them. Calls follow the shape of the full dose curve.
Potency is read from the fitted curve at half-maximal effect.

`C[C@H](CN(C)C)Oc1nc(Nc2cc3cccc(Cl)c3cn2)cnc1C#N`: the Z-AUC is -0.234 (inactive). Besides, the Z-AUC under setting [1] was 0.15. For the same compound, the Z-AUC (measured here: PEO4 Z-AUC) is -0.249.

Consider `CCCCNc1ncc(-c2ccc(CN3CCOCC3)cn2)c(NC2CCC(O)CC2)n1` (configuration not stated), for which the Z-AUC was -1.2 (inactive). In addition, the Z-AUC under setting [1] was -1.14. The Z-AUC (measured here: PEO4 Z-AUC) is -0.666.

As for `Cc1nc(-c2cn3c(n2)-c2ccc(-c4cnn(C(C)(C)C(N)=O)c4)cc2OCC3)n(C(C)C)n1`, the Z-AUC is -1.26 (inactive). Further, the Z-AUC under setting [1] is -0.764. In addition, where the note is “measured here: PEO4 Z-AUC”, the Z-AUC was -0.716.

As for `CC(C)C[C@H](CO)Nc1nc(S[C@@H](C)c2ccccc2)nc2nc(N)sc12`, the Z-AUC was -0.387 (inactive). For the same compound, under setting [1], the Z-AUC is -0.481. For the same compound, for the setting “measured here: PEO4 Z-AUC”, the Z-AUC is -0.0726.

With `Cc1nc2ccc(-n3ncc(C(=O)c4cc5ccccc5[nH]4)c3N)cc2[nH]1`, the Z-AUC is -0.798 (inactive). Under setting [1], the Z-AUC is -1.1. Under “measured here: PEO4 Z-AUC”, the Z-AUC was -0.294.

Regarding `CCCC1(CCC)CCC2(CCN(CCCN(CC)CC)C2)CC1`, the Potency is 3890 nM (active). Under setting [1], the Z-AUC is -2.03. Further, the Z-AUC (measured here: PEO4 Z-AUC) was -1.83.

Take `Cn1cc(-c2ccc(S(=O)(=O)n3ccc(/C=C/C(=O)Nc4ccccc4N)c3)cc2)cn1`: the Z-AUC is 0.896 (inactive). For the same compound, the Z-AUC under setting [1] was determined as 1.17. The Z-AUC (measured here: PEO4 Z-AUC) worked out at 0.999.

For the compound `Cc1cc(F)c(C(=O)Nc2cccc(-c3nncn3C(C)C)n2)cc1-n1cnc(C2CC2)c1`, the Z-AUC is -0.535 (inactive). In addition, under setting [1], the Z-AUC was -0.555. Besides, the Z-AUC (measured here: PEO4 Z-AUC) is -0.37.

As to `CCn1nc(C2CCN(C(=O)CCO)CC2)nc1-c1cnc(N)c(-c2nnc(C(C)(C)C)o2)n1`, the Z-AUC is 0.285 (inactive). In addition, the Z-AUC under setting [1] stood at 0.385. Also, the Z-AUC (measured here: PEO4 Z-AUC) stood at 0.568.

In the case of `COc1ccc(CNc2nc(N(CCO)CCO)nc3c2ncn3C(C)C)cc1`, the Z-AUC was -0.772 (inactive). In addition, under setting [1], the Z-AUC is -0.866. Moreover, the Z-AUC (measured here: PEO4 Z-AUC) is -0.51.

On to `CC(C)S(=O)(=O)c1ccc2nccc(Nc3ccc4scnc4c3)c2c1`, for which the Z-AUC is -0.9 (inactive). Further, the Z-AUC under setting [1] was -0.597. Further, the Z-AUC (measured here: PEO4 Z-AUC) is -0.874.

As for `N#Cc1ccc(COC[C@H]2O[C@@H](n3c(NCc4ccc(Cl)c(Cl)c4)nc4c(N)ncnc43)[C@H](O)[C@@H]2O)cc1`, the Z-AUC was -0.735 (inactive). Besides, under setting [1], the Z-AUC was -0.265. For the same compound, the Z-AUC (measured here: PEO4 Z-AUC) was found to be 0.0878.

For `Cc1cc(-c2nc3cc(F)ccc3s2)ccc1NC(=O)[C@@H](N)CCCCN`, the Z-AUC was -0.88 (inactive). In addition, the Z-AUC under setting [1] was -1.06. Also, the Z-AUC (measured here: PEO4 Z-AUC) was -1.32.

Regarding `Cn1ncc2cc(-c3cnc(N)c(Cl)c3N3CCC4(CCNC4=O)CC3)ccc21`, the Z-AUC is -0.513 (inactive). Further, under setting [1], the Z-AUC was -0.91. In addition, the Z-AUC (measured here: PEO4 Z-AUC) is -1.02.

Regarding `Cc1cc(N2CCOCC2)ccc1Nc1nc(NC2CCCCC2)c2[nH]cnc2n1`, the Z-AUC was -0.0672 (inactive). For the same compound, the Z-AUC under setting [1] was -0.748. Further, the Z-AUC (measured here: PEO4 Z-AUC) was -0.826.

Regarding `CC(=O)N1CCN(CCOc2ccc(C3CCN(C4=Nn5c(nnc5C(F)(F)F)CC4)CC3)cc2)CC1`, the Z-AUC was -0.519 (inactive). Also, the Z-AUC under setting [1] is -0.781. In addition, where the note is “measured here: PEO4 Z-AUC”, the Z-AUC is -0.776.

For the compound `NC(=O)c1cnc(N[C@@H]2CCCC[C@@H]2N)nc1Nc1cccc(-n2nccn2)c1`, the Z-AUC is 0.565 (inactive). Besides, the Z-AUC under setting [1] was -0.0999. The Z-AUC (measured here: PEO4 Z-AUC) is 0.242.

For the compound `O=C(NCCCNc1nc(Nc2cccc(CN3CCOCC3)c2)ncc1C1CC1)C1CCC1`, the Z-AUC is -0.249 (inactive). For the same compound, under setting [1], the Z-AUC is -0.12. The Z-AUC (measured here: PEO4 Z-AUC) was -0.429.

As to `CCOC(=O)[C@@]1(CCCCCCOc2ccc(Cl)cc2)CO1`, the Z-AUC is 1.19 (inactive). The Z-AUC under setting [1] turned out to be 1.19. Also, the Z-AUC (measured here: PEO4 Z-AUC) turned out to be 1.21.

As to `O=C(O)C1=CO[C@@H](O[C@@H]2O[C@H](CO)[C@@H](O)[C@H](O)[C@H]2O)[C@@H]2C(CO)=CC[C@H]12`, the Z-AUC was 1.4 (inactive). Further, the Z-AUC under setting [1] came out at 1.85. The Z-AUC (measured here: PEO4 Z-AUC) came to 1.61.

Regarding `Cn1ncc(Cl)c1-c1cc(C(=O)NC(CN)Cc2ccc(F)c(F)c2)oc1Cl` (configuration not stated), the Z-AUC was 0.713 (inactive). The Z-AUC under setting [1] came to 0.319. The Z-AUC (measured here: PEO4 Z-AUC) is 0.353.

For the compound `Cc1ccc(NC(=O)c2ccc(CN3CCNCC3)cc2)cc1Nc1nccc(-c2cccnc2)n1`, the Z-AUC was 0.805 (inactive). In addition, the Z-AUC under setting [1] is 0.225. The Z-AUC (measured here: PEO4 Z-AUC) was 0.453.

With `O=C(Nc1cccnc1)c1cc(-c2ccnc(F)c2)ccc1OCc1ccccc1`, the Z-AUC is -0.389 (inactive). Also, the Z-AUC under setting [1] is -0.74. Further, for the setting “measured here: PEO4 Z-AUC”, the Z-AUC was -0.497.

With `C1=C/COCc2cc(ccc2OCCN2CCCC2)Nc2nccc(n2)-c2cccc(c2)COC/1`, the Z-AUC was -1.05 (inactive). The Z-AUC under setting [1] is -1.19. The Z-AUC (measured here: PEO4 Z-AUC) was -0.941.

Take `O=C(c1c(F)ccc(NS(=O)(=O)N2CC[C@@H](F)C2)c1F)c1c[nH]c2ncc(-c3cnc(C4CC4)nc3)cc12`: the Z-AUC was -0.0874 (inactive). Moreover, the Z-AUC under setting [1] is 0.401. The Z-AUC (measured here: PEO4 Z-AUC) was 0.486.

Consider `CC1(C)CN(C(=O)c2ccc(-c3cccc4nc(NC(=O)C5CC5)nn34)cc2)C1`, for which the Z-AUC was 0.782 (inactive). Further, under setting [1], the Z-AUC amounted to 0.925. Also, the Z-AUC (measured here: PEO4 Z-AUC) was 1.32.

Regarding `COc1cc(N2CCC(N3CCN(C)CC3)CC2)ccc1Nc1ncc(Cl)c(Nc2ccccc2P(C)(C)=O)n1`, the Potency was 549 nM (active). Also, under setting [1], the Z-AUC is -1.53. The Z-AUC (measured here: PEO4 Z-AUC) is -1.55.

Take `C[C@H](Nc1ncnc2nc[nH]c12)c1cc2cccc(Cl)c2c(=O)n1-c1ccccc1`: the Z-AUC was -0.68 (inactive) and -0.929 (inactive). Besides, the Z-AUC under setting [1] was 0.702 and -0.975. Besides, the Z-AUC (measured here: PEO4 Z-AUC) is 0.729 and -0.588.

As to `O=C(Nc1ccnc(NC(=O)C2CC2)c1)c1c(Cl)cccc1Cl`, the Z-AUC was -1.13 (inactive). The Z-AUC under setting [1] is -0.966. Where the note is “measured here: PEO4 Z-AUC”, the Z-AUC was -0.923.
